Laboratory results as given in PubChem BioAssay (NCI).
About 79,000 compounds went through this panel and 15% of them were active in at least one assay; those are over-represented in the sample as a whole. A number with no mark means an inactive call. The source made the active and inactive calls. Rule as the data show it: active = growth inhibition above about 70%; inactive = the rest.

Key:
[1] = NCI Yeast Anticancer Drug Screen. Data for the rad50 strain (AID 155);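 also: 0% = growth of vehicle-only cultures of the same strain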; conditions: S. cerevisiae rad50 strain growth inhibition; at 50.0 µM; stronger effect = higher value
Summary of the method: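 A DNA repair-deficient yeast mutant serves as the test organism; compound-induced growth inhibition is calculated against vehicle-treated cells.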

[2] = NCI Yeast Anticancer Drug Screen. Data for the mec2-1 strain (AID 157); conditions: S. cerevisiae mec2-1 strain, at 50.0 µM, stronger effect = higher value
Summary of the method: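 Each compound was tested on mec2-1 yeast, a strain altered in DNA damage repair or cell cycle control. Growth inhibition is reported relative to vehicle.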

[3] = NCI Yeast Anticancer Drug Screen. Data for the sgs1 mgt1 strain (AID 161);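 also: 0% = growth of cultures given vehicle only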; conditions: S. cerevisiae sgs1 mgt1 strain, at 50.0 µM, stronger effect = higher value
Summary of the method: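 Genetically altered yeast, compound exposure, growth inhibition relative to vehicle.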

[4] = NCI Yeast Anticancer Drug Screen. Data for the bub3 strain (AID 167); conditions: S. cerevisiae bub3 mutant strain, at 50.0 µM, stronger effect = higher value
Summary of the method: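 Inhibition values come from growth of compound-treated mutant yeast normalised to vehicle-treated controls.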

[5] = NCI Yeast Anticancer Drug Screen. Data for the mlh1 rad18 strain (AID 175); conditions: S. cerevisiae mlh1 rad18 strain growth inhibition; at 50.0 µM; stronger effect = higher value
Summary of the method: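 Inhibition values reflect reduced growth of mutant yeast versus vehicle-treated controls following compound exposure; the mutations affect DNA damage repair.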

[6] = NCI Yeast Anticancer Drug Screen. Data for the cln2 rad14 strain (AID 165);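 also: 0% = growth equal to vehicle treated cultures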; conditions: S. cerevisiae cln2 rad14 strain, at 50.0 µM, stronger effect = higher value
Summary of the method: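 Test compounds were added to cln2 rad14 yeast cultures; inhibition of growth was then determined by comparison with vehicle treatment.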

Structure (SMILES) | growth inhibition [1] | growth inhibition [2] | growth inhibition [3] | growth inhibition [4] | growth inhibition [5] | growth inhibition [6] [%]
CCOC(=O)c1cn2ccccc2c1C(=O)OCC | 3.5% | -3.1% | -7.45% | -4.1% | -14.8% | 
NC1=NC(=O)C(CC(=O)Nc2ccc(Cl)cc2Cl)S1 (configuration not stated) | -12.4% | -17.6% | -15.2% | -5.6% | -5.6% | 
NC(=O)C(c1ccccc1)c1ccnc2ccccc12 (configuration not stated) | 2.05% | 4.5% | 7.9% | 20.4% | -21.2% | 
C=Cc1c2ccccc2cc2c1ccc1ccccc12 | 89.3% (active) | 95.2% (active) | 93.5% (active) | 93.3% (active) | 95.2% (active) | 
O=C1c2cc3ccccc3cc2NC(O)c2cccn21 (configuration not stated) | 9.4% | 4.6% | 1.15% | 13.4% | 13.2% | 
OCCCCN(CCO)CCCCO | -2.75% | -7.25% | -1.5% | 13.9% | -3.5% | 
CCC(C)CC(O)CC(C)C (configuration not stated) | 13.9% | 8.85% | 1.2% | 2.65% | 13% | 
CC(=O)O[C@H]1CC(C)(C)C(=C=C/C(C)=C/C=C/C=C/C=C(C)/C=C2C=C(/C=C/[C@@]34O[C@]3(C)C[C@@H](O)CC4(C)C)C(=O)O/2)[C@](C)(O)C1 | 9.55% | 32.5% | 0.9% | 3.6% | 3.95% | 
O=C(OCC1CCCO1)c1ccccc1 (configuration not stated) | 8.4% | 13.2% | -15.3% | -8.75% | -11% | 
N#CC(CCc1ccccc1)(c1ccccc1)c1ccccc1 | -15.5% | -9.05% | -5.85% | 9.5% | -15.7% | 
S=C1N(/N=C/c2c3ccccc3cc3ccccc23)C(=Nc2ccccc2)C(=Nc2ccccc2)N1c1ccccc1 | 16.9% | -4.55% | -6.35% | 16.6% | -7.55% | 
CCC(CC)NNC(CC)CC | -1.8% | -0.6% | -8.05% | -16.3% | -8.25% | 
CC(=O)[O-].O=S(=O)(Nc1ncccn1)c1ccc(N=Cc2ccccc2O)cc1.O=S(=O)(Nc1ncccn1)c1ccc(N=Cc2ccccc2O)cc1.[Co+2] | 25.4% | 23.2% | 26.6% | 32.2% | 25.1% | 
COc1ccc(C(=O)C(C(=O)C(=O)Nc2ccc(Cl)c(Cl)c2)c2ccc(OC)cc2)cc1 (configuration not stated) | -0.6% | 11.2% | -34.4% | 8.95% | -17.3% | 38.1
O=C1Cc2nc3ccccc3nc2CC(=O)c2ccccc21 | 4.9% | 10.9% | 9.35% | -12.1% | 13.3% | 
Cc1csc(NNC(=O)Nc2ccccc2)n1 | 36.7% | 14.2% | -35.5% | -8.65% | 7.5% | 
O=C(Nc1ncccn1)c1ccc(Cl)cc1Cl | -11.9% | 4.8% | 30.6% | 10.6% | 32.3% | 
O=NN(CCCl)C(=O)/N=N/C(=O)N(CCCl)N=O | 6.25% | -38.9% | -20.4% | -3.85% | 20% | 
[O-][n+]1c2ccccc2nn1-c1ccccc1 | -9.1% | -4.25% | -2.65% | -7.2% | -13.8% | 
CC(=O)OCC1OC(n2ccc(=O)[nH]c2=O)C(NC(=O)C(F)(F)F)C(OC(C)=O)C1OC(C)=O (configuration not stated) | 2.4% | -5.4% | -11.2% | -2.05% | -11.7% | 
CCCCCC/C=C/C(N)=O | 5.75% | 5.6% | -7.8% | -20.2% | 8.35% | 
O=C(N=Nc1c(O)[nH]c2ccccc12)c1ccncc1 | -10.8% | 2.15% | -9.25% | -7.4% | 11.1% | 
[Cl-].[Dy+3].[O-]/N=C(\c1ccccc1)c1ccccn1.[O-]/N=C(\c1ccccc1)c1ccccn1.[O-]/N=C(\c1ccccc1)c1ccccn1 | 27.4% | 13.3% | 20.2% | 19.4% | 25.1% | 
CCOC(=O)c1c(C)c2c(n1C)CC/C(=C/NCCc1ccccc1)C2=O | 93% (active) | 79% (active) | 86.4% (active) | 90.5% (active) | 93.3% (active) | 

Structure (SMILES) | growth inhibition [1] | growth inhibition [2] | growth inhibition [3] | growth inhibition [4] | growth inhibition [5] | growth inhibition [6] [%]
CC1=NN(c2ccccc2)C(=O)/C1=C\c1ccccc1 | 15.6% | 16.9% | 24.7% | 33.5% | 21.6% | 
CC(=O)C(C(C)=O)C(C(C)=O)C(C)=O.[Cu] | -26.8% | -11.3% | -21.1% | -18.4% | -22.1% | 
Cc1ccc(NC(=O)c2cc3c(cc2Cl)Sc2nccn2S3(=O)=O)cc1 | 21.7% | 11.3% | 12.7% | 11.4% | 39.1% | 
CC(=O)c1ccc(NC(N)=O)cc1 | 2.15% | -10.4% | 5.3% | -7.15% | -12.5% | 
CCOC(=O)Cc1c(C)cc(C)cc1C | 18.9% | -6.3% | -10.4% | 15.7% | 10.4% | 
COc1cc(C)c2cc(C)cc(C)c2n1 | 3.4% | 6.05% | 1.65% | 3.9% | 7.85% | 
CN(C)c1ccccc1C(=O)N/N=C/c1ccc(F)cc1 | -4.7% | -31.3% | -6.55% | -14.9% | -6% | 
CC(O)CNC(=O)C(C)Oc1ccc(OCC2CCCCC2)cc1 (configuration not stated) | -2.8% | -12.9% | 6.65% | -53.7% | -15.9% | 
CCOC(=O)CC1(C)c2nc(NC(C)=O)sc2Cc2sc(NC(C)=O)nc21 | -2.2% | -8.9% | 0.8% | -2.4% | -15.5% | 
CC(=O)C1C(=O)C(=O)N(Cc2ccccc2)C1=O (configuration not stated) | -20.4% | -13.8% | -27.4% | -7.4% | -19.6% | 
CC1(C)CCCc2c(-c3ccccc3)cc3c4[nH]c5ccccc5c4cc[n+]3c21 | 23.6% | -5.4% | 11.1% | -2.5% | 7% | 
FC12CCC(c3ccccc3)(CC1)CC2 | 11.8% | -8.55% | -4% | -3.5% | -7.4% | 
CC(C)(C)NC1=C([N+](=O)[O-])CCCC1 | 4.25% | 6% | -1.05% | 11.9% | 4.5% | 
O=c1[nH]n(CCc2ccccc2CCl)c2ccc([N+](=O)[O-])cc12 | 26% | 14.6% | 16.4% | 38.7% | -10.6% | 
CCCCC(CCC)OC(=O)Nc1cccc2ccccc12 (configuration not stated) | 35.1% | 0.35% | 3.35% | -0.15% | 40% | -16.1
CN(C)c1ccc(N=Nc2ccc(S(=O)(=O)O)cc2)cc1.CN(C)c1ccc(N=Nc2ccc(S(=O)(=O)O)cc2)cc1.[NH-]C1CCCCC1[NH-].[Pt+2] | 24.2% | 7.1% |  | 15.6% | 3.55% | -9.15
Cc1nc(N)[nH]c(=O)c1N | 13.9% | 3.4% |  | -7.8% | 8.6% | 11.8
Clc1ccc(C2SC=Cc3ccccc32)cc1 (configuration not stated) | 53.8% | 33.8% |  | 49.8% | 37.7% | 5.9
COC(=O)C1C2OC(C(Br)C2Br)C1C(=O)OC (configuration not stated) | -12.1% | -9.5% |  | -1.65% | -10.2% | -1.95
CN(C(=O)Sc1ccc([N+](=O)[O-])cc1)c1ccc([N+](=O)[O-])cc1 | 1.3% | 15.2% |  | 31.4% | 21.3% | 4.05
COCCOC(=O)Nc1c(Cl)cccc1Cl | 1.45% | -18.5% |  | -25.6% | -8.2% | 5.3
O=c1[nH]cnc2nc(N3CCN(c4ccccc4)CC3)sc12 | 18.8% | 11.4% | 19.8% | 4.9% | 23.4% | 
CC(C(N)=O)N1C(=O)C2C3CCC(O3)C2C1=O (configuration not stated) | -7.65% | -6.65% |  | -1.8% | 3.1% | -44.8
